# The campaign covered roughly 69,000 compounds. About 1,000 (1.4%) showed an effect of 50% or more. The full list was thinned out, with strong results kept by preference.
# System: Leishmania donovani
# Assay: Leishmania intramacrophage assay
# Type: functional, organism-based
# Design: scale not given: in the data most compounds retested in dose-response had high values
compound,measurement,setting,value
Cc1c(C(=O)NS(=O)(=O)c2ccc(F)cc2)cnn1CC(C)C,Percent Effect,"30.3 µM, […]",-23.8%
Cn1ncc2c(N3CCS(=O)(=O)CC3)nc(-c3cccnc3)nc21,Percent Effect,"30.3 µM, […]",31.77%
Cn1ncc2c(N3CCC3)nc(-c3ccncc3)nc21,Percent Effect,"30.3 µM, […]",7.019%
CC(C)N1CCCN(c2nc(-c3cccnc3)nc3c2cnn3C)CC1,Percent Effect,"30.3 µM, […]",93.98%
COc1ccccc1-c1csc(NC(=O)N2CCN(C)CC2C)n1 (stereo not drawn),Percent Effect,"30.3 µM, […]",9.878%
CCc1ccccc1CN1CC[C@@]2(O)CCN(S(=O)(=O)N(C)C)C[C@H]2C1,Percent Effect,"30.3 µM, […]",-14.75%
CCN(C)S(=O)(=O)NCC1CCCN(Cc2ccccc2F)C1 (stereo not drawn),Percent Effect,"30.3 µM, […]",-11.05%
Nc1ncc(C(=O)N2CCN(c3nccs3)CC2)cc1Cl,Percent Effect,"30.3 µM, […]",-4.984%
O=C(c1ccc(O)c(Cl)c1)N1CCN(c2nccs2)CC1,Percent Effect,"30.3 µM, […]",64.57%
O=C(c1cc(Cl)cc(Cl)c1)N1CCN(c2nccs2)CC1,Percent Effect,"30 µM, 30.03 µM",30.43%
CC(C(N)=O)N(C)Cc1ccccc1C(F)(F)F (stereo not drawn),Percent Effect,"30.3 µM, […]",-40.32%
CN(Cc1ccccc1C(F)(F)F)C(C(N)=O)c1ccccc1 (stereo not drawn),Percent Effect,"30.3 µM, […]",68.32%
CN(Cc1ccccc1F)C(C(N)=O)c1ccccc1 (stereo not drawn),Percent Effect,"30.3 µM, […]",11.08%
I.c1ccc(Sc2ccc3c(c2)OCO3)c(CNC2=NCCN2)c1,Percent Effect,"30.3 µM, […]",21.74%
Fc1ccccc1Sc1ccccc1CNC1=NCCN1.I,Percent Effect,"30.3 µM, […]",29.36%
Fc1ccc(Sc2ccccc2CNC2=NCCN2)cc1.I,Percent Effect,"30.3 µM, […]",50.51%
Cc1nnc([C@@H]2C[C@H]3CN(C(=O)c4sccc4C)C[C@H]3O2)[nH]1,Percent Effect,"30.3 µM, […]",16.44%
CN(Cc1cccnc1)[C@@H]1CN(C(=O)c2ccno2)[C@@H]2CCCO[C@H]12.O=C(O)C(F)(F)F.O=C(O)C(F)(F)F,Percent Effect,"30.3 µM, […]",75.56%
CN(Cc1cccnc1)[C@@H]1CN(C(=O)c2ccoc2)[C@@H]2CCCO[C@H]12.O=C(O)C(F)(F)F.O=C(O)C(F)(F)F,Percent Effect,"30.3 µM, […]",-5.312%
CN(Cc1cccnc1)[C@@H]1CN(C(=O)CC2CC2)[C@@H]2CCCO[C@H]12.O=C(O)C(F)(F)F.O=C(O)C(F)(F)F,Percent Effect,"30.3 µM, […]",-10.3%
Cn1ccnc1-c1noc(NCc2ccc(Cl)cc2)n1,Percent Effect,"30.3 µM, […]",-1.294%
Cc1cc(C)nc(NC(=O)NCCCSc2nncn2C)n1,Percent Effect,"30.3 µM, […]",12.59%
Cc1ccccc1-n1cnc(Cl)c1C(=O)O,Percent Effect,"30.3 µM, […]",51.36%
O=C(O)c1c(Cl)ncn1-c1ccccc1,Percent Effect,"30.3 µM, […]",42.23%
O=C(O)c1c(Cl)ncn1-c1cccc2ccccc12,Percent Effect,"30.3 µM, […]",32.69%
CN(C)C1CCC2(CCN(Cc3nccn3C)CC2)c2ccccc21.O=C(O)C(F)(F)F.O=C(O)C(F)(F)F (stereo not drawn),Percent Effect,"30.3 µM, […]",15.24%
c1cncc(CN2CCC(NCCc3ccc4c(c3)OCO4)CC2)c1,Percent Effect,"30.3 µM, […]",21.95%
COc1cccc(-c2cc(C(=O)NCCCn3cnnc3)[nH]n2)c1,Percent Effect,"30.3 µM, […]",50.06%
COc1cccc(-c2cc(C(=O)NCCCn3nc(C)cc3C)[nH]n2)c1,Percent Effect,"30.3 µM, […]",35.19%
COc1cccc(-c2cc(C(=O)NCCCC(F)(F)F)[nH]n2)c1,Percent Effect,"30.3 µM, […]",24.25%
Cc1cc(C)c2c(c1)C(CC(=O)O)C(=O)N2 (stereo not drawn),Percent Effect,"30.3 µM, […]",12.49%
Cc1ccc2nc(C)c(C)c(C(=O)NCCCn3ccnn3)c2c1,Percent Effect,"30.3 µM, […]",16%
CC(C)(C)c1n[nH]c(C2CN(Cc3nnc(C4CC4)o3)CCO2)n1 (stereo not drawn),Percent Effect,30 µM,6.806%
Cc1cc(C(=O)N2C[C@@H](CN(C)CCN(C)C)[C@@H](CO)C2)nc(C)n1,Percent Effect,"30.3 µM, […]",0.2814%
COc1ccc2cc(C(=O)N3CCCCC3CC(N)=O)[nH]c2c1 (stereo not drawn),Percent Effect,"30 µM, 30.03 µM",4.026%
NC(=O)CN1CCC(NC(=O)Nc2nccs2)CC1,Percent Effect,"30 µM, 30.03 µM",-0.9986%
CC(CNCc1ccncc1)Oc1ccccn1.Cl (stereo not drawn),Percent Effect,"30 µM, 30.03 µM",6.303%
Cc1c(C)n(CC(O)CN2CCOCC2)c2c(Cl)cccc12.Cl (stereo not drawn),Percent Effect,"30.3 µM, […]",-3.857%
Cc1c(C)n(CC(O)CN2CCN(CCO)CC2)c2c(Cl)cccc12.Cl (stereo not drawn),Percent Effect,"30.3 µM, […]",50.22%
Cc1c(C)n(CC(O)CN2CCCCCC2)c2c(Cl)cccc12 (stereo not drawn),Percent Effect,"30.3 µM, […]",-13.19%
O=C(C1CCOCC1)N1CC[C@H](O)[C@@H]1Cc1cccnc1,Percent Effect,"30.3 µM, […]",25.33%
Cc1noc(C)c1CN(C)c1ncnc2onc(C)c12,Percent Effect,"30.3 µM, […]",-10.33%
O=C(c1cscn1)N1C[C@H](OCc2cccnc2)[C@H]2COC[C@H]21,Percent Effect,"30.3 µM, […]",-0.3632%
COc1cccc(C(C(=O)O)N2CCC(Cn3cccn3)CC2)c1OC (stereo not drawn),Percent Effect,"30.3 µM, […]",3.274%
CNc1nc(CNC(=O)Nc2cccc(Cl)c2OC)cs1,Percent Effect,30 µM,28.86%
COc1c(Cl)cccc1NCc1csc(NC(C)=O)n1,Percent Effect,"30.3 µM, […]",71.24%
COc1c(Cl)cccc1NCc1csc(C)n1,Percent Effect,"30.3 µM, […]",-4.371%
CCc1ccc(C(=O)N2CCCC2c2c(C)nn(C)c2OC)o1 (stereo not drawn),Percent Effect,"30.3 µM, […]",16.94%
O=C(c1ccccn1)N1C[C@@H]2CC[C@H](C1)N(C(=O)Cc1cccs1)C2,Percent Effect,"30.3 µM, […]",-16.24%
COc1ccc(-c2ccnc3nc(N4CCCC4)[nH]c(=O)c23)cc1OC,Percent Effect,"30.3 µM, […]",26.43%
COc1ccc(-c2ccnc3nc(N4CCCCC4)[nH]c(=O)c23)cc1,Percent Effect,"30.3 µM, […]",8.173%
COc1ccccc1-c1ccnc2nc(N3CCCCC3)[nH]c(=O)c12,Percent Effect,"30.3 µM, […]",64.29%
CCCN1CCCC1Cn1nc(C)cc1C (stereo not drawn),Percent Effect,30 µM,21.44%
O=S(=O)(c1ccccc1Br)N1CCC2(CC1)OCCS2,Percent Effect,"30.3 µM, […]",-12.48%
COCCN1CCN(CC(O)c2ccc(OC(F)(F)F)cc2)CC1 (stereo not drawn),Percent Effect,"30.3 µM, […]",52.28%
CCCN1CCN(CC(O)c2ccc(OC(F)(F)F)cc2)CC1 (stereo not drawn),Percent Effect,"30.3 µM, […]",27.81%
OCCN1CCN(CC(O)c2ccc(OC(F)(F)F)cc2)CC1 (stereo not drawn),Percent Effect,"30.3 µM, […]",19.69%
Cc1nc(CCN(C)C(=O)CN2CCCCCC2)no1,Percent Effect,"30.3 µM, […]",28.54%
CC(C)(C)NC(=O)NC(=O)CNc1c(F)cccc1N1CCCC1,Percent Effect,"30.3 µM, […]",14.38%
CCn1nc2c(cc1=O)CN(c1ncnc3ccsc13)CC2,Percent Effect,"30.3 µM, […]",42.12%
CCCn1nc2c(cc1=O)CN(c1ncnc3ccsc13)CC2,Percent Effect,"30.3 µM, […]",56.14%
Cn1nc2c(cc1=O)CN(c1ncnc3ccsc13)CC2,Percent Effect,"30.3 µM, […]",15.92%
Cc1nc([C@@H]2C[C@@H]3CCN(C(=O)c4ccnnc4)C[C@H]3O2)sc1C,Percent Effect,"30 µM, 30.03 µM",6.612%

# — ChEMBL document CHEMBL3988442, “University of Dundee, Small-Polar-MMV Screening Library” (2021)
